A selection: hits, their analogues and other compounds. The true share with any hit is near 2.6%.
697 NFkB inh – lowers PMA/ionomycin-induced NF-kB signal in 697 B cells. 697 B-cell NF-kB luciferase reporter, 16 h. inhibition, % at 4 µM. 330,000 compounds, 0.33% hits; in the data active = inhibition above about 35%
Cardio protect – myocardial damage modulation in H9c2 cells; H9c2 cardiomyocytes, H2O2 injury protection, ATPLite, 2 h; protection from H2O2 cell death, % at 20 µM; 360,000 compounds, 0.63% hits; AID 588492;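 active = compounds giving at least 50% protection of heart cells from peroxide-induced death in the single-dose screen, raw or plate-pattern-corrected value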;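 also: 0% = DMSO wells with peroxide and 100% = DMSO wells without peroxide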
COUP-TFII inh – inhibitors of human COUP-TFII (NR2F2); HEK293T NGFI-A luciferase reporter, luminescence; AID 686940; P24468; 370,000 compounds, 0.7% hits; inhibition, % at 8.6 µM;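 active = inhibition above a per-plate cutoff, mean inhibition of test wells between control levels plus 3 SD, cut at about 38% in these data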;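 also: cells cotransfected with COUP-TFII expression vector driving the NGFI-A reporter; 0% = median of COUP-TF2 test wells and 100% = reporter-only cells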
Target sequence (P24468 whole entry, looked up): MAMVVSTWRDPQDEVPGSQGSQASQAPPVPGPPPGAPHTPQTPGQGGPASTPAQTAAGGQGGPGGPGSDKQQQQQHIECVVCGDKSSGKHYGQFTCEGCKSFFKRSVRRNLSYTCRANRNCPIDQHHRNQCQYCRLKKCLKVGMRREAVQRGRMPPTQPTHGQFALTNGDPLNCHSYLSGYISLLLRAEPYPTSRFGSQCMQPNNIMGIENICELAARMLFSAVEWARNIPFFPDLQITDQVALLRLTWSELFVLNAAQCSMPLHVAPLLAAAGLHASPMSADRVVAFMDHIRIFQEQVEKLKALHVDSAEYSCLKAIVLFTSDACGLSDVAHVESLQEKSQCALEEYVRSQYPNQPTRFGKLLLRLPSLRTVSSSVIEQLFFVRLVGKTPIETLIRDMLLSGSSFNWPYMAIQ
Gli-Sufu block – antagonists of Gli-Sufu signaling | Sufu-KO-LIGHT fibroblasts, Gli luciferase reporter luminescence | inhibition, % at 5 µM | 340,000 compounds, 0.74% hits;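 active = inhibition above about 55%, limit read from the data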;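 also: 0% = DMSO-treated cells and 100% = wells with medium but no cells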
H9c2 TAG inh – triacylglycerol accumulation inhibition; H9c2 cells, Nile Red lipid (TAG) fluorescence; cells loaded with 200 µM oleic acid; inhibition, % at 12.5 µM; 230,000 compounds, 0.66% hits;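 active = pattern-corrected inhibition of lipid staining of at least 50% with the nuclear-stain viability signal not falling by more than 50%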;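 also: 0% = DMSO wells and 100% = triacsin C control wells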
Jurkat NFkB inh – inhibitors of the PMA/ionomycin-induced NF-kB reporter in Jurkat cells; PMA/ionomycin-induced NF-kB luciferase reporter, luminescence; inhibition, % at 4 µM; 330,000 compounds, 0.53% hits; AID 435003; in the data active = inhibition above about 50%
Jurkat NFkB conf – lowers PMA/ionomycin-induced NF-kB signal in Jurkat cells; shares compounds with Jurkat NFkB inh; Jurkat NF-kB luciferase, 16 h; inhibition, % at 4 µM; 2,700 compounds, 27% hits; AID 435020;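 active = inhibition reaching about 45% at 4 µM in either replicate, limit read from the data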;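 also: plate controls were PMA/ionomycin stimulated DMSO wells for no effect and unstimulated DMSO wells for full effect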
697 NFkB conf – inhibitors of the PMA/ionomycin-induced NF-kB reporter in 697 B cells, retest; shares compounds with 697 NFkB inh; AID 449746; inhibition, % at 4 µM; 2,000 compounds, 35% hits; 697 B-cell NF-kB luciferase, 16 h; in the data active = inhibition mostly above about 28%, no sharp cut-off; inactive = mostly below about 22%
* = called active by the depositor; i = inactive; . = no result shown.

SMILES	697 NFkB inh	Cardio protect	COUP-TFII inh	Gli-Sufu block	H9c2 TAG inh	Jurkat NFkB inh	Jurkat NFkB conf	697 NFkB conf
Cn1c(CNC(=O)CCNC(=O)c2ccccc2F)cc(=O)n(C)c1=O	10	2	-5	1	.	4	.	.
CC(=O)N1CCc2c1cccc2S(=O)(=O)NC(CC(C)C)C(=O)Nc1ccccc1C (stereo not drawn)	.	.	-13	.	.	.	.	.
COc1cccc(OCc2ccc(Cl)cc2)c1C#N	-488	-13	-24	-248	-28	-214	-213	-479
Nc1ccc(C(=O)Nc2nc3ccccc3s2)cc1	-140	-8	-46	-144	13	-201	-139	.
O=C(N[C@H](C(=O)N1CCC[C@H]1C(=O)NC1CCCC1)C1CCCCC1)c1ccc(Cl)c(Cl)c1	.	.	3	.	.	.	.	.
C(=N\Nc1nc2ccccc2s1)/c1ccc2c(c1)OCO2	-333	-9	-75	-74	.	-205	-91	-264
CC(=NNC(=S)N1CC2CCC(CC2)C1)c1ccccn1	.	-15	-2	.	-1	.	.	.
Cc1cc(C)n(-c2nc3ccccc3n3cnnc23)n1	-3	2	-1	4	2	8	.	.
COC(=O)[C@]12CCCCC=C1N(Cc1ccc(OC)cc1)C(=O)[C@@H]2CC(=O)NCCCCc1ccccc1	.	.	-1	.	.	.	.	.
CC(C)c1ccc(-c2nnn(CCC(=O)O)n2)cc1	71*	-7	.	40	.	60*	62*	70*
COc1ccc(NC(=O)c2ccco2)cc1NC(=O)c1ccco1	2	-3	3	-9	14	-2	.	.
Cc1cc2oc3ccc(NCCCn4ccnc4)cc3c(=O)c2cc1C	-199	-20	-27	-38	-1	-167	-20	.
COc1ccc(C2=Nn3c(nnc3-c3ccccc3F)SC2)cc1OC1CCCC1	i	8	-87	-28	-2	22	.	i
CCc1[nH]nc2c1C(c1ccc(Br)s1)C(C#N)=C(N)O2 (stereo not drawn)	43*	5	-3	19	-12	9	.	23
O=C(O)c1ccccc1-c1ccccc1C(=O)Nc1ccc2c(c1)CCC2	0	4	-24	1	7	-9	.	.
Cc1ccc(N=Cc2sc(O)c3ccccc23)cc1	-257	3	-44	-54	-17	-197	14	-35
Cc1cc(C)c(S(=O)(=O)N2CCCCC2CCNC(=O)C(=O)NC2CC2)c(C)c1 (stereo not drawn)	i	3	.	2	-27	-80	.	i
CC1CCCN(C(=O)c2ccc(S(=O)(=O)N3CCC(c4nc5ccccc5s4)CC3)cc2)C1 (stereo not drawn)	-30	-13	10	42	.	15	.	.
O=C(c1cccc(F)c1)n1ccc2ccc(-c3ccc4ccn(Cc5ccccc5)c4c3)cc21	.	.	-20	.	.	.	.	.
Cc1ccc(/C=C2\SC(=S)N(CCC(=O)NNC(=O)c3ccc(O)cc3)C2=O)cc1	15	-23	-3	-1	.	9	.	.
O=c1oc(C2(O)CCCCC2)cc2ccc(-c3ccc4[nH]ccc4c3)cc12	i	-4	-123	4	-26	-168	-75	i
Cc1cc(C)c2c(N)c(C(=O)Nc3ccc(C)c(C)c3)sc2n1	-258	5	-73	-88	-3	-183	-104	-198
Cc1cc(C)n2nc(C(=O)Nc3ccc4c(c3)OCO4)cc2n1	-164	-4	-53	-71	.	-188	-80	.
Clc1ccccc1-c1nc(-c2ccc(Br)o2)no1	-257	-7	-64	-18	.	-163	-141	-264
O=C(Nc1ccc(C#Cc2ccccc2)cc1)C1CC1	i	-8	-106	-98	39	-277	-141	i
SMILES	697 NFkB inh	Cardio protect	COUP-TFII inh	Gli-Sufu block	H9c2 TAG inh	Jurkat NFkB inh	Jurkat NFkB conf	697 NFkB conf
O=C(Nc1ccc(N2CCN(C(=O)c3ccc(Cl)cc3)CC2)cc1)c1ccc2c(c1)OCCO2	39*	-13	30	36	.	58*	57*	-40
CC1(c2nnnn2Cc2ccccc2)CSCC(=O)N1Cc1cccs1 (stereo not drawn)	.	.	-1	.	.	.	.	.
COc1ccc(N/C=C2\CCc3ccccc3C2=O)cc1	-290	-24	7	-84	-6	-197	14	-9
Cc1cc(NNC(=O)Nc2cccc(Cl)c2)nc2c1c(C)nn2C	58*	.	.	.	.	53*	56*	56*
CCCCc1ccc(NC(=O)c2cnccn2)cc1	-206	-17	-31	-71	-2	-156	-105	.
Oc1ccccc1-c1cc(-c2ccccc2)no1	-109	-29	-32	15	-15	-165	-150	.
CC(C)CN1CN2Cc3cc(F)ccc3C2CS1(=O)=O (stereo not drawn)	.	.	-13	.	.	.	.	.
CCC1CCCCN1CCCNC(=O)c1ccc2nc(N3CCCCC3)sc2c1 (stereo not drawn)	-298	2	-54	-5	.	-93	.	-310
CCOC(=O)c1[nH]c(C=O)c(C(=O)OCC)c1C	-31	11	-31	34	-9	59*	39	.
CCOc1ccccc1NC(=O)Cn1nnc(C(=O)NCc2ccco2)c1N	13	1	-83	26	66*	69*	56*	.
O=c1cc(-c2ccccc2Cl)oc2cc(O)cc(O)c12	-26	-2	-1	-14	-25	-12	.	.
CC(C)(C)NC(=O)C(c1c[nH]c2ccccc12)N(C(=O)Cn1nnc(-c2ccc(Cl)cc2)n1)c1ccccc1F (stereo not drawn)	-19	-10	7	15	15	1	.	.
CCC(=O)Nc1cc2nn(-c3ccc(OC)cc3)nc2cc1C	-269	-16	-52	-53	.	-59	.	-212
CC(C)Cc1cc(C(=O)Nc2cccc(O)c2)no1	14	-22	-33	-5	-5	-203	-112	.
COc1cc2nc(NC(=O)c3ccccc3)sc(=O)c2cc1OC	43*	28	14	-11	.	82*	89*	54*
Cc1cccc(-c2cc3c(N=O)c4ccccc4c-3n[nH]2)c1	-339	-6	-36	-70	.	-205	-87	-336
Cc1ccc(-n2c(SCC(=O)Nc3ccc4c(c3)OCCO4)nnc2-c2ccccn2)cc1	.	.	8	.	.	.	.	.
COc1ccc(C(=O)Nc2nnc(SCC(=O)NC3CCCC3)s2)c(OC)c1	-165	-14	-56	-37	29	-36	.	.
C#CC(=O)N(c1cc(OC)ccc1OC)C(C(=O)NC1CCCC1)c1cccs1 (stereo not drawn)	99*	-24	.	86*	.	95*	85*	105*
Fc1ccccc1Cn1nnc(-c2ccc3c(c2)OCO3)n1	-150	-8	-44	-150	-4	-162	-127	.
COc1ccc(-n2ncc3c(N4CCC(C)CC4)ncnc32)cc1	-325	-37	-16	-47	-1	-198	-99	-402
C=C1/C=C(\C)[C@](C)(O)C[C@H](O)CC(=O)[C@H](O)[C@@H](O)[C@H](C)C[C@H](C)OC(=O)/C(C)=C/CC/C=C/[C@@H]2O[C@H]2C[C@H](C)C1	37*	.	.	.	.	57*	12	17
